dFosB activator: activators of delta FosB homodimer, primary screen, biochemical, fluorescence polarization, TAMRA-CDK5 oligo, single point; AID 493131, 2011; 0.99% of 340,000 active; activation, % at 25 µM; purified delta FosB; percent of positive-control signal above neutral wells;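 active = mean activation above about 17%, with every replicate also reaching it, limit read from the data, passing the limit was not always enough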
Target sequence (P13346 whole entry, looked up): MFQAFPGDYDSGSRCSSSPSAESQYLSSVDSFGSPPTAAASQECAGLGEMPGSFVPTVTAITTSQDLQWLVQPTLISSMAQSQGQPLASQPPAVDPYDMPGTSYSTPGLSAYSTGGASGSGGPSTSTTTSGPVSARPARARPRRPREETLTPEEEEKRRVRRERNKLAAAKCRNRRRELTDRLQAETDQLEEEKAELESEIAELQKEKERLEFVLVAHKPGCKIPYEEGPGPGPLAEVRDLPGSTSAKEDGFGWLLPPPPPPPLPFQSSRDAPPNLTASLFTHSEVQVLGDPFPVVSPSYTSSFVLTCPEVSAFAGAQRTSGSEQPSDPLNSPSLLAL
Vif imaging: HIV Vif self-association inhibitors, primary screen, imaging, HEK293T, single point; HEK293T cells, Vif self-association by quenched fluorescence, 24 h; inhibition, % at 7.49 µM; 0.35% of 340,000 active; AID 602346, 2012; in the data active = inhibition above about 50%, passing the limit was not always enough
A1 inh: caspase 3/7 activation in MEF A1-2A-BIM cells, primary screen, A1 inhibitor project, cell-based, luminescence, HTS; 0.066% of 330,000 active; caspase activation, % (concentration not given with the values); Caspase-Glo 3/7 luminescence, 3 h; percent of clofoctol response, vehicle zero; AID 2462, 2010;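 active = over half of replicate activation scores above 10%, or exactly half above 10 with the replicate mean above 10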
INS-1E GSIS act: GLuc luminescence reporter in INS-1E cells, primary screen for activators of glucose-dependent secretion of insulin | AID 743287, 2014 | 0.61% of 370,000 active | activation, % at 16.6 µM | INS-1E GLuc reporter insulin secretion, 2-3 h;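 active = lowest replicate activation of at least 40%, so every replicate reaches that level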;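 note: 0% = median of neutral control wells and 100% = median of IBMX positive control wells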
Neddylation inh: inhibitors of cullin neddylation, primary screen, biochemical, TR-FRET, uHTS, NAE and Ubc12. NEDD8-conjugating enzyme Ubc12 (Homo sapiens) + NEDD8-activating enzyme E1 regulatory …. inhibition, % at 25 µM. 0.58% of 360,000 active. AID 651699, 2012; in the data active = inhibition above about 36%
Neddyl inh conf: blockade of NEDD8 conjugation to cullin – biochemical, TR-FRET, single concentration, confirmation | shares compounds with Neddylation inh | TR-FRET cullin neddylation biochemical assay | calls only at 25 µM | 13% of 1,800 active; in the data active = inhibition above about 40%;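 note: neddylation substrate is the cullin 1 ring ligase complex with SKP2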
An asterisk follows results filed as active. Rows were chosen to be rich in hits. Some 1.9% of all compounds tested hit in one or more screens of this group.

For CN1CCCCc2c1nc1c(c2N)CCCC1 the results were dFosB activator 1, Vif imaging 1, A1 inh 0, INS-1E GSIS act 19, Neddylation inh 39* and Neddyl inh conf inactive.
`CSc1ccc(/C=N/n2nnnc2N)cc1` gave dFosB activator -3, Vif imaging -1, A1 inh -1, Neddylation inh 44* and Neddyl inh conf active.
Cc1cc(C)n2nc(-c3ccc(Cl)cc3)cc2n1 was read as dFosB activator -10, Vif imaging -3, A1 inh -6, INS-1E GSIS act -1 and Neddylation inh -64.
For Cc1ccc(S(=O)(=O)N(C)C[C@@H]2Oc3ccc(NC(=O)CCC(F)(F)F)cc3C(=O)N([C@H](C)CO)C[C@@H]2C)cc1 the results were INS-1E GSIS act -1.
`C/C(=N/NC(=O)c1ccc2c(c1)OCO2)c1ccc(Br)s1` gave dFosB activator 8, Vif imaging -1, A1 inh -1, INS-1E GSIS act 4 and Neddylation inh -86.
`O=C(Cn1cnc2c(NCc3ccccc3)ncnc21)NCc1ccccc1` gave dFosB activator -2, INS-1E GSIS act -4 and Neddylation inh 8.
For COc1ccc(S(=O)(=O)Nc2ccc3c(c2)CC(=O)N([C@H](C)CO)C[C@H](C)[C@H](CN(C)Cc2ccncc2)O3)cc1 the results were INS-1E GSIS act 2.
CC1(C)Oc2ccc3ccc(=O)oc3c2/C(=C/O)C1=O was read as dFosB activator -10, Vif imaging 5, A1 inh 1, INS-1E GSIS act -3, Neddylation inh 44* and Neddyl inh conf inactive.
For COc1ccc2[nH]c(=O)c(CN(Cc3nnnn3Cc3ccc(F)cc3)CC3CCCO3)cc2c1 (stereo not drawn) the results were dFosB activator -5, Vif imaging 22, A1 inh -1, Neddylation inh 46* and Neddyl inh conf inactive.
Screening COc1ccc(-c2ccc(-c3nnc(Cc4ccc(OC)c(OC)c4)o3)cc2)cc1 returned dFosB activator -1, Vif imaging 6, A1 inh -1, Neddylation inh 44* and Neddyl inh conf inactive.
CC(C)NC(=O)Nc1ccc2c(c1)C(=O)N([C@H](C)CO)C[C@H](C)[C@@H](CN(C)C(=O)Nc1ccccc1)OCCCC[C@H](C)O2 was read as INS-1E GSIS act -3.
For CC(=O)OC[C@H]1O[C@@H](Oc2cc(O)cc3oc(-c4ccc(O)cc4)cc(=O)c23)[C@H](O[C@@H]2O[C@@H](C)[C@H](O)[C@@H](O)[C@H]2O)[C@@H](O)[C@@H]1O the results were dFosB activator -3, Vif imaging -1, A1 inh -1, INS-1E GSIS act -3 and Neddylation inh 37*.
Cc1cc(C)cc(Oc2nc3ccccn3c(=O)c2/C=C(\C#N)C(=O)NC2CCS(=O)(=O)C2)c1 (stereo not drawn) was read as dFosB activator -8, Vif imaging -4, A1 inh -1, INS-1E GSIS act -16, Neddylation inh 48* and Neddyl inh conf inactive.
`CCn1c(-c2cccnc2Cl)nc2cc(Cl)c(Cl)cc21` gave dFosB activator -5, Vif imaging -4, A1 inh 0, INS-1E GSIS act -11 and Neddylation inh 15.
`CO[C@H]1CN(C)C(=O)c2cc(NC(=O)C3CC3)ccc2OC[C@H](C)N(C(=O)c2ccncc2)C[C@@H]1C` gave INS-1E GSIS act 14.
O=C(Nc1ccc2c(c1)OCO2)c1cc(-c2ccc(O)cc2)on1 was read as dFosB activator inconclusive, Vif imaging 42, A1 inh -3, INS-1E GSIS act 58, Neddylation inh 52* and Neddyl inh conf active.
`CC(=O)C1=C(C)NC(SCC(=O)c2ccc(Cl)cc2)=C(C#N)C1c1ccco1` (stereo not drawn) gave dFosB activator -5, Vif imaging 58*, A1 inh 0 and Neddylation inh -33.
For COc1cc2cnc(CCCC#N)cc2cc1OC the results were dFosB activator -8, Vif imaging -11, A1 inh 0 and Neddylation inh -11.
Screening COc1cc(C(=O)NN=Cc2ccc(N(C)C)cc2)cc(OC)c1OC returned Vif imaging 3, INS-1E GSIS act -14, Neddylation inh 45* and Neddyl inh conf active.
Screening CCSc1nnc(NC(=O)c2cccc(S(=O)(=O)N(C)c3ccc(C)cc3)c2)s1 returned dFosB activator -13, Vif imaging -4, A1 inh 1, INS-1E GSIS act -17, Neddylation inh 44* and Neddyl inh conf inactive.
CC(=O)Nc1ccc2nc(NC(=O)COc3ccccc3Cl)sc2c1 was read as dFosB activator 2, Vif imaging 6, A1 inh 0, INS-1E GSIS act -1 and Neddylation inh -91.
Screening C[C@@H]1CN([C@H](C)CO)C(=O)c2ccccc2-c2ccccc2CO[C@@H]1CN(C)C(=O)C1CC1 returned INS-1E GSIS act 11.
`Cc1nc2cc(F)ccc2n1C1CCN(C(=O)c2c(F)cccc2F)CC1` gave dFosB activator -7, Vif imaging -6, A1 inh 0, INS-1E GSIS act -5, Neddylation inh 45* and Neddyl inh conf inactive.
CCCC[n+]1ccn(-c2nc3ccccc3nc2[N-]S(=O)(=O)c2cccs2)c1 was read as dFosB activator -3, Vif imaging -2, A1 inh 1, INS-1E GSIS act -30, Neddylation inh 43* and Neddyl inh conf inactive.
Screening CCCC#Cc1cnc2c(c1)C(=O)N([C@@H](C)CO)C[C@@H](C)[C@@H](CN(C)C(=O)Cc1cccnc1)O2 returned INS-1E GSIS act 2.
For C[C@@H]1CCCCO[C@H](CN(C)C)[C@H](C)CN([C@H](C)CO)C(=O)c2cc(NC(=O)CCCN(C)C)ccc2O1 the results were INS-1E GSIS act 17.
O=C(C[C@H]1CC[C@H](NC(=O)c2ccccc2)[C@@H](CO)O1)NCCc1ccncc1 was read as INS-1E GSIS act 7.
O=C(CCN1CCCCC1)NCC[C@H]1CC[C@@H](NC(=O)C2CCC2)[C@@H](CO)O1 was read as INS-1E GSIS act 2.
For COc1cccc(N(C(=O)c2snc(C(N)=O)c2N)C(C(=O)NCC2CCCO2)c2ccc3ncccc3c2)c1 (stereo not drawn) the results were dFosB activator -3, Vif imaging -1, A1 inh 0, INS-1E GSIS act 0, Neddylation inh 45* and Neddyl inh conf active.
